This note sets out measurements from PubChem BioAssay.

Molecules are shown by their SMILES. The source made the active and inactive calls. Unless noted, no rule for the calls is given here.

The subject of assay [1] is Wnt5a (protein binding on small-molecule microarray). Briefly: small molecules binding Wnt5a protein – biophysical, small-molecule microarray, 635/667 nm fluorescence, primary screen (AID 1142).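 Also: fluorescence read at 667 nm with signal to noise per printed feature.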 The following applies: 635 nm fluorescence, higher = more signal.
Assay [2] can be described thus: ATP-based viability of Huh7 replicon cells – cell-based, CellTiter-Glo luminescence, basal, 48 h, cytotoxicity control for HCV replication inhibitor project, primary screen (AID 1143).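 Also: Huh7 hepatoma cells carrying a hepatitis C replication reporter with no stimulus; test concentration not given here.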 As to conditions: higher = more signal, called active from +8 up or from −8 down. Background: Replicon systems follow genome replication, usually without infectious particles.
The nature of assay [3]: Pseudomonas biofilm growth suppression – PAO1 strain, BacTiter-Glo luminescence, LB-PBS, primary screen (AID 1144). The following applies: P. aeruginosa PAO1 biofilm, 12 h, higher = more signal.
The nature of assay [4]: basal CRE-LacZ reporter activity in PC12 – cell-based, unstimulated, primary screen (AID 1145). The following applies: no forskolin, luminescence, 4.5 h, higher = more signal, called active from +8 up or from −8 down.
Assay [5] is described as follows: forskolin-driven CRE-LacZ activity in PC12 – cell-based, CRE-LacZ reporter, forskolin-stimulated, primary screen (AID 1146).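 Also: PC12 cells with 6xCRE LacZ reporter stimulated by forskolin 10 µM; beta-galactosidase reporter signal reflecting CREB driven transcription.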 As to conditions: luminescence, 4.5 h, higher = more signal, called active from +8 up or from −8 down.
Assay [6] deals with Streptavidin (Streptomyces avidinii) (UniProt P22629). Kind of assay: compounds binding control protein streptavidin – biophysical, small-molecule microarray, 635/667 nm fluorescence, artefact control for SMM compound annotation, primary screen (AID 1147).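 Also: signal reflects streptavidin binding to arrayed compounds as a control protein.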 The following applies: higher = more signal.
The nature of assay [7]: probe aInhba binding on compound microarray – biochemical, small-molecule microarray, 635/667 nm fluorescence, primary screen (AID 1148).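 Also: score merges 667nm spot fluorescence with signal-to-noise for antibody binding to printed compounds.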 The following applies: higher = more signal.
For assay [8], the target named is Torsin-1A (Homo sapiens) (UniProt O14656). Briefly: TOR1A wild-type binding on microarray – cell lysate, small-molecule microarray, lysate, 635/667 nm, primary screen (AID 1149). The following applies: COS7 hTOR1A-WT lysate, 635 nm fluorescence, higher = more signal.
Assay [9] has the same target. Kind of assay: torsin A mutant lysate binding on microarrays – cell lysate, small-molecule microarray, COS7 lysate, 635/667 nm fluorescence, primary screen (AID 1150).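 Also: score pools 667 nm emission and signal to noise measuring lysate protein binding.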 The following applies: COS7 hTOR1A mutant lysate, 635 nm fluorescence, higher = more signal.
For assay [10], the system named is Sonic hedgehog protein (Shh). Kind of assay: Sonic hedgehog microarray binding compounds – biochemical, small-molecule microarray, 635/667 nm fluorescence, primary screen (AID 1151).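 Also: Shh protein binding to compounds spotted on small-molecule microarray slides; score combines spot fluorescence intensity with signal-to-noise across triplicate slides.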 As to conditions: 635 nm fluorescence, higher = more signal.
Assay [11] in a line: optical density shifts of acrAB sulA E. coli – strain DRC41, OD650, 48 h, E. coli filamentation inducer project, primary screen (AID 1152).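 Also: E. coli MC1000 strain DRC41 lacking acrAB efflux pump and sulA.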 As to conditions: higher = more signal, called active from +8 up or from −8 down.
Assay [12] is described as follows: probe aLefty1 binding on compound microarray – biochemical, small-molecule microarray, 635/667 nm fluorescence, primary screen (AID 1153).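 Also: score merges spot fluorescence with signal-to-noise ratio from the scanned slide images.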 As to conditions: higher = more signal.
The nature of assay [13]: plasmodial surface anion channel blockers, osmotic lysis – cell-based, P. falciparum Indochina, OD700, 1 h, primary screen (AID 1154). The following applies: P. falciparum Indochina infected RBC osmotic lysis, higher = more signal, called active from +8 up or from −8 down.
Assay [14] is described as follows: plasmodial surface anion channel blockers, osmotic lysis – cell-based, P. falciparum Indochina, OD700, 2 h, primary screen (AID 1155).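 Also: lysis reports solute entry through the parasite surface anion channel PSAC.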 The following applies: P. falciparum Indochina infected erythrocytes, higher = more signal, called active from +8 up or from −8 down.
Assay [15] in a line: changes in parasitized red cell lysis, either direction – P. falciparum Indochina, OD700, 3 h, PSAC antagonist project, primary screen (AID 1156). As to conditions: P. falciparum-infected erythrocytes, osmotic lysis, higher = more signal, called active from +8 up or from −8 down.
The nature of assay [16]: plasmodial surface anion channel blockers, osmotic lysis – cell-based, P. falciparum Indochina, OD700, 18 h, primary screen (AID 1157). As to conditions: P. falciparum Indochina infected erythrocytes, osmotic lysis OD700, 18 h; higher = more signal, called active from +8 up or from −8 down.
Assay [17] is described as follows: S6 kinase pathway phospho-S6 level changes – cell-based, A549, cytoblot, luminescence, serum-stimulated, primary screen (AID 1158).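 Also: serum-stimulated A549 lung adenocarcinoma cells; signal is phosphorylated S6 detected by cytoblot immunostaining with HRP secondary.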 The following applies: 5 h, higher = more signal.
Assay [18] addresses NADPH oxidase 2 (Homo sapiens) (UniProt P04839). Kind of assay: compounds shifting NOX2 Amplex Red fluorescence – cell-based, HEK293-NOX2, PMA-stimulated, NOX inhibitor project, primary screen (AID 1159). Also: test concentration not given here. The following applies: 45 min, higher = more signal, called active from +8 up or from −8 down.
Assay [19] concerns the target NADPH oxidase 4 (Homo sapiens) (UniProt Q9NPH5). Briefly: compounds shifting NOX4 Amplex Red fluorescence – cell-based, HEK293-NOX4, tetracycline-induced, NOX inhibitor project, primary screen (AID 1160). The following applies: HEK293-NOX4, Amplex Red H2O2 fluorescence, 45 min; higher = more signal, called active from +8 up or from −8 down.
The target in assay [20] is NADPH oxidase 5 (Homo sapiens) (UniProt Q96PH1). Briefly: compounds shifting NOX5 Amplex Red fluorescence – cell-based, HEK293-NOX5, NOX inhibitor project, primary screen (AID 1161). As to conditions: HEK293-NOX5, ionomycin, 45 min, higher = more signal.
NADPH oxidase 5 (Homo sapiens), sequence (Q96PH1 whole entry, looked up): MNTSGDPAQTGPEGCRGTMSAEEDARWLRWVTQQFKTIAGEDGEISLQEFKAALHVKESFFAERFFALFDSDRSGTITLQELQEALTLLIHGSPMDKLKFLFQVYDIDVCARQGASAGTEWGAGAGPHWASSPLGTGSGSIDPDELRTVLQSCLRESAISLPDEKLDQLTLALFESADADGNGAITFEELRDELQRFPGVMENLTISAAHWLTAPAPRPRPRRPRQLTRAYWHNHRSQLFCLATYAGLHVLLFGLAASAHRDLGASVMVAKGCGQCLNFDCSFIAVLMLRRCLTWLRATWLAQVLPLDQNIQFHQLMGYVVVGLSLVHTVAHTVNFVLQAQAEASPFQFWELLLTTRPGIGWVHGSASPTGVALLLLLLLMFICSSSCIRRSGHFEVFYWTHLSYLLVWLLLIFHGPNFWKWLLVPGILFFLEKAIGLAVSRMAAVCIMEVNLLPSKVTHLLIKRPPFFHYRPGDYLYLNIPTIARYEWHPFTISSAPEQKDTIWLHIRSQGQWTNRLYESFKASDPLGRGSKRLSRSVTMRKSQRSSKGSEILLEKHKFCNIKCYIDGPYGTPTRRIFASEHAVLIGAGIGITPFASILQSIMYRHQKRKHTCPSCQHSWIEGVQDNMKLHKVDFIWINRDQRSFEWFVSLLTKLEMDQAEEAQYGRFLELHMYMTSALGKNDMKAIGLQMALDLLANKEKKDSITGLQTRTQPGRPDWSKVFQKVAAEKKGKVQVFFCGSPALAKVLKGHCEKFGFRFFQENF

NADPH oxidase 2 (Homo sapiens), sequence (P04839 whole entry, looked up): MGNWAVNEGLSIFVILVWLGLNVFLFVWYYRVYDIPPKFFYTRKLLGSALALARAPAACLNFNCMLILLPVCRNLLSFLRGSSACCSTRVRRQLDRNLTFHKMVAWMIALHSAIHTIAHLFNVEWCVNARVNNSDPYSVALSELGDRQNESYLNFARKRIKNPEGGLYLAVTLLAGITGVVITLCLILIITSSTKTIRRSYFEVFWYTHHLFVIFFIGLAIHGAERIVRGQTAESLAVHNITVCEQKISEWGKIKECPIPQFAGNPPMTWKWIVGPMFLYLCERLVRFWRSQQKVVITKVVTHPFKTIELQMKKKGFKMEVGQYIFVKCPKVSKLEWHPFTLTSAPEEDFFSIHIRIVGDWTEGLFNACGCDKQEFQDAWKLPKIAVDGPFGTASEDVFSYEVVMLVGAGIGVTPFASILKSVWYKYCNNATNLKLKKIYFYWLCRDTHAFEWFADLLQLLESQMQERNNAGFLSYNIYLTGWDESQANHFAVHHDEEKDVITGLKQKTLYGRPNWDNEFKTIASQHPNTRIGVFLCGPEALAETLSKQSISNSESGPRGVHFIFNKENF
Torsin-1A (Homo sapiens), sequence (O14656 whole entry, looked up): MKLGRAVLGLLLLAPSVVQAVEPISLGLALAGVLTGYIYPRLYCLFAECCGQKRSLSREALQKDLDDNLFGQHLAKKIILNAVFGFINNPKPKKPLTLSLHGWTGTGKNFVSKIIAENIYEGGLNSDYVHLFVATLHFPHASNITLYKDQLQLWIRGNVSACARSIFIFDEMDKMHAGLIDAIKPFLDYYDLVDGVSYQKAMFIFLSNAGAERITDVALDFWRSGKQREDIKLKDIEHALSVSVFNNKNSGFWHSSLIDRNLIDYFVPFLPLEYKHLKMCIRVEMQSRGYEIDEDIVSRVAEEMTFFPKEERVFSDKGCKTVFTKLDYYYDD
NADPH oxidase 4 (Homo sapiens), sequence (Q9NPH5 whole entry, looked up): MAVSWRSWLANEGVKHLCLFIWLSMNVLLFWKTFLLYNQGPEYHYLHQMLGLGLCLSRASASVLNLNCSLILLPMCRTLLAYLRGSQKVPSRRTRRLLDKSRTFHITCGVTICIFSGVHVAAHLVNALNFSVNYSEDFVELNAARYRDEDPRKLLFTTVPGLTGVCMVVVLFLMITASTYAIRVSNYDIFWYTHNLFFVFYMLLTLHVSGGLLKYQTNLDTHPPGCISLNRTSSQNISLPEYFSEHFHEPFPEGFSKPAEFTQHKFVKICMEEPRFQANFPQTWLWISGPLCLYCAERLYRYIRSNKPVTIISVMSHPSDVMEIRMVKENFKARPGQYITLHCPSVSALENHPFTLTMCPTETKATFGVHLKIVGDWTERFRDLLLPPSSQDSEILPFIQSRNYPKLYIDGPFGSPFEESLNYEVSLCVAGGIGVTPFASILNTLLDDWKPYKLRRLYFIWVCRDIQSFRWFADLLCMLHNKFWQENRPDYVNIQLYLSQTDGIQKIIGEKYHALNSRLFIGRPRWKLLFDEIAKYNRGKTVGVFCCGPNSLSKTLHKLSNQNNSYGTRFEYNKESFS
Streptavidin (Streptomyces avidinii), sequence (P22629 whole entry, looked up): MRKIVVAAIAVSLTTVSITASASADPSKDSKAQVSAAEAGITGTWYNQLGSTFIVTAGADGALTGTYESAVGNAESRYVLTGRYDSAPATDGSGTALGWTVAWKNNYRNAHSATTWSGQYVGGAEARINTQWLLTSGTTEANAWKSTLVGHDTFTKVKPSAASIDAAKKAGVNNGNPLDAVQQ

On to `CCOC(=O)C1=CCC(c2cc3ccccc3[nH]2)N(S(=O)(=O)c2ccccc2[N+](=O)[O-])C1` (stereo not given), for which the composite z-score is 0.379 in [1]; -0.141 in assay [6]; -0.101 in [7]; 0.0459 in [8]; 0.609 in [9]; -0.312 in assay [10]. The compound further returned a composite z-score in assay [12] of -0.391. The z-score in assay [2] was -5.05 (inactive); in assay [3] it was -0.295 (inactive); in assay [4], -0.172 (inactive); in assay [5], -0.0943 (inactive); in [11] it was -0.485 (inactive); in assay [13], 4.73 (inactive). Further, the z-score in [14] is 0.822 (inactive); in [15], -0.217 (inactive); in assay [16], 0.631 (inactive); in assay [17], -0.146; in [18], 0.269 (inactive); in assay [19], -0.546 (inactive). Further, the z-score in assay [20] was 0.731.
Consider `CN(C)CCCC[C@@H]1NC(=O)[C@H]2C[C@@H](C(=O)O)[C@@H](c3cccc(OCCO)c3)N2C1=O`, for which the composite z-score was 0.205 in assay [1]; -0.414 in [6]; 0.216 in [7]; 0.717 in assay [8]; 1.1 in assay [9]; 1.84 in assay [10]. Further, in [12], the composite z-score is 0.393. Moreover, the z-score in assay [2] is -0.0686 (inactive); in assay [3] it was -0.43 (inactive); in [4], 0.0124 (inactive); in assay [5] it was 0.0684 (inactive); in [11] it was 0.0804 (inactive); in assay [13], 7.58 (inactive). Moreover, the z-score is 0.945 (inactive) in [14]; -5.21 (inactive) in [15]; 0.424 (inactive) in assay [16]; 0.479 in assay [17]; -2.73 (inactive) in assay [18]; -3.04 (inactive) in assay [19]. The z-score in assay [20] was -1.4.
Regarding `C=CCNC(=O)[C@@H]1[C@H]2C(=O)O[C@H](c3ccccc3)[C@H](c3ccccc3)N2[C@H](c2ccccc2OCCO)[C@@]12C(=O)N(C(=O)OCCOC)c1ccc(C#CCCO)cc12`, the composite z-score in assay [1] was found to be 0.304; in [6], 0.284; in assay [7] it was 0.0649; in assay [8], 0.338; in assay [9], 1.35; in assay [10], 1.06. Besides, the composite z-score in assay [12] was found to be 0.209. Moreover, the z-score in [2] was -3.34 (inactive); in assay [3] it was -0.976 (inactive); in assay [4], -0.0768 (inactive); in [5], -0.466 (inactive); in assay [11], -0.288 (inactive); in assay [13], 2.62 (inactive). Besides, the z-score in assay [14] was 1.15 (inactive); in [15], 0.123 (inactive); in assay [16], 0.167 (inactive); in assay [17], 0.568; in assay [18] it was 1.57 (inactive); in [19] it was 1.31 (inactive). Moreover, the z-score in assay [20] was 0.165.
As to `C#CCN=C(N)N`, the composite z-score in [1] was 0.0311; in [6], 0.314; in assay [7], 0.0797; in assay [8] it was 1.7; in assay [9], 0.832; in assay [10], 0.666. The compound further had a composite z-score in assay [12] of -0.214. Further, the z-score in assay [2] was -0.347 (inactive); in assay [3], 0.214 (inactive); in [4], -0.0247 (inactive); in [5], -0.055 (inactive); in assay [11], 0.0764 (inactive); in assay [13], 0.269 (inactive). Moreover, the z-score in assay [14] is 0.347 (inactive); in assay [15], -0.765 (inactive); in [16], -0.0065 (inactive); in assay [17], -0.871; in assay [18], 0.059 (inactive); in [19], 0.217 (inactive). In addition, the z-score in assay [20] was -0.0927.
For `NC(=O)NCC#Cc1ccc2c(c1)[C@]1(C(=O)N2)[C@H](C(=O)Nc2nc3ccccc3s2)[C@H]2C(=O)O[C@H](c3ccccc3)[C@H](c3ccccc3)N2[C@@H]1c1ccc(OCCO)cc1`, the composite z-score is 0.262 in [1]; 1.11 in assay [6]; 0.264 in [7]; -0.657 in assay [8]; -0.628 in assay [9]; 0.287 in [10]. This compound gave a composite z-score in assay [12] of 0.309. Also, the z-score was 0.378 (inactive) in assay [2]; -1.02 (inactive) in [3]; 0.182 (inactive) in assay [4]; -0.199 (inactive) in [5]; 0.197 (inactive) in [11]; 1.93 (inactive) in assay [13]. The z-score in assay [14] was 1.1 (inactive); in assay [15], -0.166 (inactive); in assay [16] it was 0.737 (inactive); in assay [17], 0.169; in assay [18], 0.681 (inactive); in [19] it was 0.611 (inactive). In assay [20], the z-score was 0.715.
